Pf growth 96h: inhibits malaria parasite growth, 96 h; actives 6.9% (n = 320,000); P. falciparum luciferase reporter growth, 96 h; Potency, µM (highest dose often 28.7 µM), usual class: inhibitors
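Parasite growth measured via integrated firefly luciferase reporter in P. falciparum. Infected erythrocytes at 2% hematocrit, 0.05% parasitemia final were treated 96 hours at 37 C under 5% CO2, and luminescence was read.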
Shiga toxin inh: blocks Shiga toxin action in Vero cells | AID 2315 | inhibition, % at 38.7 µM | Vero cells, Shiga toxin protein synthesis inhibition reporter | actives 9.2% (n = 290,000); in the data active = inhibition mostly above about 28%, no sharp cut-off; inactive = mostly below about 43%
Pf growth 48h: inhibits P. falciparum growth in the first generation, 48 h | actives 5.9% (n = 310,000) | P. falciparum luciferase growth in erythrocytes, 48 h | Potency, µM (highest dose often 28.7 µM), usual class: inhibitors | AID 504832
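Parasite viability was followed by luminescence of a genomically integrated firefly luciferase. Cultures held 0.1% parasitemia at 2% hematocrit (final), incubated under 5% CO2 at 37 C.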
CHX counter: counter-screen hit for Shiga toxin inhibitors, cycloheximide. max response, %. actives 12% (n = 300,000). cell reporter, cycloheximide protein synthesis inhibition counterscreen; in the data active = max response mostly above about 13%, no sharp cut-off; inactive = mostly below about 14%; note: read at 38.3 µM for the half of the compounds with a filed dose
HCMV antiviral: inhibitors of human cytomegalovirus; HFF cells, HCMV-luciferase reporter, 72 h; active compounds read low; activity change, negative = inhibition, % at 57.5 µM; actives 4.5% (n = 410,000); in the data active = activity change below about -60%; inconclusive = no clear call, values can overlap the other calls; inactive = above about -39%
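Screen run at 2 compound doses on HFFs infected with reporter HCMV, MOI 1 PFU/cell. Luciferase activity from cell lysates at 72 h post infection gave inhibition relative to buffer-only and Salinomycin wells.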
Hits are given with their value; . = inactive; ? = inconclusive; / = not tested or not shown; + = active, no number; [ ] = remark or other dose. This is a sample that favours compounds with a hit; in the whole collection about 20% have one here. Unless noted, calls come from the whole dose curve; as a rule, active = well fitted inhibition curve with a large enough effect; inconclusive = small, poorly fitted or top-dose-only effect, or another doubt; inactive = no such curve, though single readings can be large or run the other way.

SMILES	Pf growth 96h	Shiga toxin inh	Pf growth 48h	CHX counter	HCMV antiviral
CC1CCCCC1NC(=S)NC(=O)c1ccccc1Br (centres undefined)	?	.	?	.	.
Cc1ccc([C@@H]2C[C@H]3[C@@H](CN2S(=O)(=O)c2ccc(C)cc2)C(=O)C[C@@H](c2ccccc2F)N3S(=O)(=O)c2ccc(C)cc2)cc1	/	/	/	/	.
COc1ccc(N2CCN(C(c3cccs3)c3nnnn3C3CCCC3)CC2)cc1 (centres undefined)	/	.	?	.	?
O=C1CC(c2ccco2)CC2=C1C(c1cccnc1)n1nc(C(F)(F)F)nc1N2 (centres undefined)	/	.	/	.	/
COc1ccc(C(=O)NCc2ccc(-c3nc4ccccc4s3)cc2)cc1OC	/	.	.	.	.
CCOC(=O)C1CCCN(C2=NC(=O)/C(=C/c3ccc(OC)cc3)S2)C1 (centres undefined)	?	.	10µM	.	?
CC1=NN(C(=O)c2ccc(C)o2)C(O)(c2ccccc2)C1 (centres undefined)	.	+	.	30	.
Cc1cc(-c2nnc3sc(C4CCCCC4)nn23)n[nH]1	?	.	/	.	.
O=C(NCCc1ccccc1)c1cccc2c1C(=O)N(C1CCCCC1)C2	?	.	?	.	.
CC(Oc1ccc(Br)cc1)C(=O)N1CCC(C(N)=O)CC1 (centres undefined)	.	.	.[5.75 µM]	.	.
O=c1c(-c2ccc([N+](=O)[O-])cc2)coc2c(O)c(O)ccc12	?	57	?	23	.
Cc1cc(-c2ccccc2)nc(Oc2ccc(C(C)(C)C)cc2)c1S(C)(=O)=O	13.1µM	.	?	.	.
O=S(=O)(NCCc1csc2nc(-c3ccccc3)nn12)c1ccc(Oc2ccccc2)cc1	/	/	/	/	-67
O=C(CSc1nc2cc(Cl)ccc2s1)c1cc2ccccc2o1	/	.	.	.	.
O=C(COc1ccccc1Cl)c1ccc2c(c1)CCCC2	.	53.4	.	26.2	.
CCCCC(=O)Nc1ccc(NC(=O)C(C)C)cn1	/	73	.	26	.
COc1ccc(N(C(=O)c2snc(C(N)=O)c2N)C(C(=O)NC2CCCC2)c2ccc3ncccc3c2)cc1 (centres undefined)	.	.	?	.	-89
COc1cc(C(=O)N/N=C/c2ccccn2)cc(OC)c1OC	?	.	?	.	?
Cc1ccc(NC(=O)c2cccc(S(=O)(=O)N3CCc4ccccc4C3)c2)nc1	9.3µM	/	7.4µM	/	.
COc1ccc(C(=O)C2CC2)cc1	/	/	/	/	.
COc1cc(C(=O)NNC(=O)CSc2nnc3ccccn23)cc(OC)c1OC	.	/	.	/	.
COc1cc(CNCCN2CCOCC2)ccc1OCc1ccc(Cl)cc1	?	.	/	.	.
COc1ccc(Cl)cc1-c1cc(C(=O)NCc2ccco2)[nH]n1	/	/	/	/	.
COc1ccccc1NC(=O)NCCC1=CCCCC1	.	.	?	.	.
CN(C)c1ncc(S(=O)(=O)c2ccccc2)c(=O)[nH]1	.	.	.	.	.
SMILES	Pf growth 96h	Shiga toxin inh	Pf growth 48h	CHX counter	HCMV antiviral
COc1ccc2oc(C(=O)Nc3ccc(S(=O)(=O)N(C)C4CCN(C)CC4)cc3)c(C)c2c1	?	.	5.86µM	.	-112.5
Cc1ccc(S(=O)(=O)N2CCOCC2)cc1NC(=O)COC(=O)CNC(=O)c1ccc(Cl)cc1Cl	.	.	.	.	-68
COc1ccc(/C=C/C(=O)N2CCOCC2)cc1OC	.	.	.	.	.
COC(=O)C(C)NC(=O)C(C)NC(=O)OCc1ccccc1 (centres undefined)	/	.	.	.	.
Cc1cc2oc(C(=O)Nc3ccc(S(=O)(=O)Nc4onc(C)c4C)cc3)cc(=O)c2cc1C	/	/	/	/	.
C/C(N)=C(/C#N)C(=O)CSc1nc2ccc(C)cc2[nH]1	.	86	.	56	.
COc1ccccc1OCC(=O)N(Cc1ccc(Cl)cc1)CC1CCCO1 (centres undefined)	/	/	/	/	.
COc1cccc(C2Nc3ccccc3C(=O)N2c2ccc(F)cc2)c1O (centres undefined)	.	79	/	59	.
Cc1ccnc(SCC(=O)N2CCc3ccccc32)n1	.	73	.	32	.
Cc1ccc(-c2csc3ncnc(-n4nnc5ccccc54)c23)cc1C	?	.	?	.	.
C/C(=N\Nc1ccc([N+](=O)[O-])cc1)c1ccc(O)cc1	.	45	.	37	.
Cc1[nH]c2ccccc2c1/C=N/NC(=O)Nc1ccccc1	.	+	.	27.8	.
Cc1ccc(C)c(N(C)C(=O)c2cc3c(=O)[nH]c4ccc(C)cc4c3s2)c1	?	.	10µM	.	?
COc1ccccc1-c1cn(-c2ccccc2)c(=S)[nH]1	?	.	/	.	.
